# Screening data as filed in PubChem BioAssay.
# IL-1B inflam inh – inflammasome signaling inhibition, IL-1 beta readout. activity change, % at 57.5 µM. 360,000 tested, 4.7% active. THP-1 LPS/ATP IL-1B secretion, AlphaLISA, 16 h; stronger effect = lower value; in the data active = activity change below about -50%; inconclusive = mostly about -30% to -49%
#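 THP-1 cells pretreated 1 hr with compounds (up to 57.5 uM final), then stimulated with LPS (250 ng/mL final) plus ATP (1.25 mM final); secreted IL-1B measured by AlphaLISA after 16 hr, decreased signal indicating inhibition.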
# HT1080-NT tox – kills 2HG-producing HT-1080-NT fibrosarcoma cells | HT-1080-NT fibrosarcoma viability, CellTiter-Glo ATP luminescence, 48 h | Potency, µM (top dose mostly 46.1 µM), inactives show top-dose activity, negative = less viability, most hits filed as cytotoxic | 360,000 tested, 1.6% active | AID 686970;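 also: NT is the 2HG producing partner of a matched IDH1 knockdown line; potency is read from the fitted curve at half-maximal effect; 0% = DMSO-treated cells and -100% = media-only wells without cells; nearly all actives have a fitted effect of over 55% in size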
#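 Compounds were tested in concentration-response format on HT-1080-NT cells for 48 hours at 37 degrees C. Cell viability came from CellTiter-Glo luminescence; curves were classified by r2, response magnitude and activity.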
# HT1080 IDH1KD tx – kills HT-1080 cells with IDH1 knockdown; Potency, µM (series often up to 46.1 µM), without a hit: top-dose activity, negative = toxicity, usual class: cytotoxic; HT-1080 IDH1 knockdown viability, ATP luminescence, 48 h; 360,000 tested, 2% active;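 also: potency is read from the fitted curve at half-maximal effect; 0% = DMSO wells and -100% = cell-free medium wells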
#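 In this qHTS, HT-1080 cells depleted of IDH1 are exposed for 48 h at 37 °C to compound titrations. Toxicity is scored from CellTiter-Glo luminescence, with DMSO as full viability and medium alone as none.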
# DT40 TDP1 no CPT – qHTS for Inhibitors of human tyrosyl-DNA phosphodiesterase 1 (TDP1): qHTS in cells in absence of CPT; DT40 Tdp1-/- hTDP1 cells, no CPT, ATP luminescence, 48 h; Potency, µM (top dose mostly 46.2 µM), for the others: top-dose activity change, negative = growth inhibition, most hits filed as inhibitors; 420,000 tested, 15% active; AID 686978, 2013; also: potency is read from the fitted curve at half-maximal effect; nearly all actives have a fitted effect of over 55% in size
#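 Chicken DT40 Tdp1-/- cells complemented with human TDP1, screened without camptothecin (DMSO vehicle only), 400 cells/well. Compounds pin-transferred, cells incubated at 37 °C for at least 48 hr. Growth read as ATP-dependent luminescence (CellTiter-Glo, 30 min at RT).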
# TDP1 cell CPT – growth inhibition of DT40 Tdp1-/-;hTDP1 cells with camptothecin (screen for TDP1 inhibitors). chicken DT40 Tdp1-/-;hTDP1 cells + 20 nM CPT, ATP luminescence, 48 h. Potency, µM (highest dose often 46.2 µM), for the others: at the highest dose activity change, negative = growth inhibition, usual class: inhibitors. 420,000 tested, 12% active. AID 686979; also: potency is read from the fitted curve at half-maximal effect; nearly all actives have a fitted effect of over 55% in size
#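 Chicken DT40 Tdp1-/- cells complemented with human TDP1, 400 cells/well, exposed to compounds plus 20 nM camptothecin for at least 48 h at 37 C; viability read as ATP content by CellTiter-Glo luminescence.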
# An asterisk follows results filed as active; ? = inconclusive; · = no result given; [ ] = another dose, or the depositor's remark. The list is not random: actives were taken first. Their share in the collection is about 19%. Unless noted, calls follow the shape of the dose curve; as a rule, active = well fitted curve in the direction sought with a large enough effect; inconclusive = small, poorly fitted or top-dose-only effect, or another doubt; inactive = no such curve, though single readings can be large; an effect the other way counts as inactive or inconclusive. Unless noted, % is scaled to controls: 0 for no effect and ±100 for the full control effect.
SMILES,IL-1B inflam inh,HT1080-NT tox,HT1080 IDH1KD tx,DT40 TDP1 no CPT,TDP1 cell CPT
CCSc1nnc2c(n1)OC(C)(C)Nc1ccccc1-2,19.9,-13.6%,3.5%[9.24 µM],?,-22.3%
O=C(N/N=C/C=C/c1ccco1)c1ccccc1Cl,-9.9,-16.3%,-8.9%,16.4µM*,?
COC(=O)c1ccc(/C=C/c2c(-c3ccc(OC)cc3)oc3ccccc23)cc1,-6.0,1.2%,-0.8%,18.4µM*,18.4µM*
O=C(Nc1ccncc1)c1ccc2c(c1)S(=O)(=O)c1ccccc1C2=O,1.9,-9.0%,-17.5%,11.6µM*,14.6µM*
O=c1nc(-c2ccccc2)c2cc(SC(F)F)ccc2[nH]1,5.3,-2.1%,-5.1%,0.411µM*,-5.5%
N=C1C(c2ccccc2)=C(O)CN1c1cccc(S(=O)(=O)Nc2cccc(C(F)(F)F)c2)c1,12.6,-15.6%,-23.9%,-2.5%,6.4%
CC(C)C[C@H](NC(=O)N1CCn2c1nc1ccccc12)C(=O)N[C@@H](C(=O)O)c1ccccc1,22.3,6.3%,6.4%,-13.5%,-0.2%
CCOc1ccccc1C(=O)N(C)CC(=O)Nc1ccc(OC)cc1,7.4,17.6%,10.2%,-14.1%,5.3%
Cc1ccc(-c2n[nH]c3c2C(c2cccs2)N(c2ccc(Cl)cc2)C3=O)cc1 (centres undefined),·,·,·,?,16.4µM*
O=C(c1cccc(N2C(=O)C3C4C=CC(C4)C3C2=O)c1)N1CCN(c2ccccc2F)CC1 (centres undefined),-6.8,5.5%,3.0%,-0.7%,-10.7%
O=C(CSc1cccc[n+]1[O-])C12CC3CC(CC(C3)C1)C2,2.5,-1.1%,0.2%,?,?
Cc1ccc(C(C(=O)NCC2CCCO2)N(Cc2ccccc2)C(=O)c2ccc(-c3ccccc3)[nH]2)o1 (centres undefined),-78.6*,-26.8%,?,?,?
Oc1cccc(C(O)CNCc2ccc(-c3ccccc3)cc2)c1 (centres undefined),-50.9*,16.4µM*,20.6µM*,?,18.4µM*
CC1CC(C)CN(CC(=O)N2CCCc3c2c(=O)oc2ccc(OCc4ccccc4)cc32)C1 (centres undefined),-29.9,?,?,11.6µM*,20.6µM*
CC(=O)Nc1sc(N/N=C/c2ccc(O)cc2)nc1-c1ccc(C)cc1,-3.3,-1.6%,?,11.0%,-17.5%
COc1ccccc1C1CCN(Cc2ccc(Cl)c(Cl)c2)CC1,36.2,-24.3%,?,?,?
CCCCOc1ccc(C(=O)NCC(=O)NC2CC2)cc1,13.9,7.0%,18.5%,1.3%,0.7%
Cc1cc(C)cc(S(=O)(=O)Nc2cccc(-c3ccc(N4CCOCC4)nn3)c2)c1,·,·,·,-28.5%,?
COc1ccc(CCNC(=O)CCSc2nc(-c3ccco3)cc(C(F)(F)F)n2)cc1OC,?,-10.9%,-9.4%,16.4µM*,14.6µM*
Cc1cccc(N=c2c([N+](=O)[O-])nn(-c3ccc(Cl)cc3)n2O)c1,22.2,24.3%,0.2%,0.8%,4.2%
Nc1[nH]ncc1S(=O)(=O)c1ccccc1,1.4,1.2%,11.7%,-17.7%,-3.8%
CCn1c2ccccc2c2nnc(SCCN3CCCCC3)nc21,?,-9.2%,-10.7%,?,25.9µM*
O=C(CN1C(=O)S/C(=C\c2ccc(Cl)cc2)C1=O)NCCCn1ccnc1,-24.7,-17.7%,-1.6%,?,?
CC1=C(C(=O)N(C)C)CC(CC(=O)NC2CCCCC2)C(=O)N1Cc1ccc(F)cc1 (centres undefined),16.8,-1.4%,13.0%,-25.4%,-1.8%
COc1ccc(C(=O)OCC(=O)Nc2cccc(S(=O)(=O)NC3=NCCCCC3)c2)cc1[N+](=O)[O-],6.0,-6.3%,-4.2%,-6.1%,-15.0%
SMILES,IL-1B inflam inh,HT1080-NT tox,HT1080 IDH1KD tx,DT40 TDP1 no CPT,TDP1 cell CPT
Cc1ccc(CNC(=O)CC[C@H]2O[C@@H](n3cc(C)c(=O)[nH]c3=O)C[C@@H]2O)o1,-17.5,0.0%,5.5%,5.9%,-5.3%
O=C(COc1ccc2cc(Br)ccc2c1Br)N1CCOCC1,-76.8*,-27.5%,?,?,-53.0%
Cc1cccc(Nc2nc(-c3sc(C)nc3C)cs2)c1,-53.8*,25.9µM*,?,16.4µM*,?
O=c1nc(-c2ccccc2)c2cc(Br)ccc2[nH]1,-24.4,-1.5%,9.5%,0.231µM*,0.326µM*
O=C(CCn1c(=O)c2cccn2c2cccnc21)N1CCN(c2ccccc2F)CC1,·,·,·,23.1µM*,?
Cc1cc(C)c(C#N)c(SCC(=O)Nc2nonc2N)n1,-15.7,7.2%,-17.0%,?,-3.4%
COc1cccc(C2=Cc3ccc(F)cc3C(CC(C)=O)N2c2ccc(-c3cc(OC)c(OC)c(OC)c3)cc2)c1 (centres undefined),-3.2,14.6%,3.4%,-13.6%,-3.0%
Cc1ccc(C(=O)CCS(=O)(=O)c2ccc(F)cc2)cc1,-27.6,0.5%,-14.6%,2.91µM*,4.61µM*
O=C(Nc1cccc(Cl)c1)c1ccc2c(c1)CCN2S(=O)(=O)c1ccccc1,·,·,·,20.6µM*,13µM*
CCN(CC)CCNC(=O)C(=O)Nc1cc2c3c(c1)CC(=O)N3CCC2,12.2,0.6%,-9.3%,23.9%,-3.6%
Cc1cccc(N2CCN(C(=O)C3CCN(S(=O)(=O)c4cccc5cccnc45)CC3)CC2C)c1 (centres undefined),-1.6,-12.5%,-9.8%,18.4µM*,13µM*
COc1ccc(N2CCN(C(=O)CSc3nnc(-c4ccc5[nH]c(C)c(C)c5c4)o3)CC2)cc1,-10.3,0.0%,15.2%,-28.7%,?
CCCC(=O)NC1=C(Cl)C(=O)c2ccccc2C1=O,-100.9*,?,7.31µM*,0.651µM*,0.651µM*
C1CCN2C[C@H]3C[C@H](CN4CCCCC34)C2C1 (some centres undefined),·,·,·,?,-7.9%
C/C(=N/NC(=O)c1cc2ccccc2cc1O)c1ccco1,0.0,?,?,13µM*,25.9µM*
COc1cc([N+](=O)[O-])cc(/C=N/NC(=O)c2cc(C)nc3ccccc23)c1O,51.7,?,13µM*,?,?
COC(=O)c1ccc(CSC2=NC[C@@H]3[C@@H]4C(=O)N(Cc5ccccc5)C(=O)[C@@H]4[C@](C)(C(=O)OC)N23)cc1,17.8,10.5%,8.3%,16.4µM*,?
COc1cccc(CN2CCC3(CCC(CNC(=O)c4ccco4)O3)CC2)c1OC (centres undefined),·,·,·,-20.9%,7.0%[9.04 µM]
COc1ccc(/C=N/Nc2ncnc3c2[nH]c2ccc(C)cc23)c(OC)c1OC,55.5,-4.1%,-9.1%,14.6µM*,?
CSc1nsc(SC)c1NC(=O)Nc1ccccn1,1.3,-24.7%,?,?,16.4µM*
